# In the library only some 2.8% were active in any assay of this set; here they are far more common.
# CF NFkB block = blocks PAF-induced NF-kB reporter in cystic fibrosis cells. AID 588850. hit rate 0.86% among 360,000. KKLEB NF-kB-GFP reporter, GFP fluorescence overnight. inhibition, % at 5 µM;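 active = at least 50% inhibition at 5 µM, scaled per plate between neutral and stimulator controls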;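 also: PAF is a Pseudomonas aeruginosa culture filtrate used as stimulus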
# Shn3 inh set2 = Schnurri-3 reporter inhibition in Clone20 osteoblasts | inhibition, % at 12.5 µM | hit rate 0.52% among 360,000 | AID 588674 | Clone20 osteoblast Shn3 3'UTR firefly luciferase, 24 h;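 active = mean inhibition of at least 75% with every replicate also reaching 75%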
# Peg3 prom inh = Peg3 promoter activity inhibition | HeLa PEG-Prom luciferase reporter, luminescence, overnight | inhibition, % at 20 µM | hit rate 1.7% among 360,000;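 active = inhibition of at least 50% at 20 µM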
# KKLEB tox = reduces viability of KKLEB cystic fibrosis airway cells. KKLEB CF airway cells viability, ATPlite luminescence, overnight; stronger effect = lower value; cells stimulated with P. aeruginosa culture filtrate. activity change (cytotoxicity), % at 5 µM. hit rate 0.36% among 360,000;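 active = corrected activity change at or below -50% at 5 µM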
# TRPM1 prom inh = MITF TRPM1 promoter inhibition in SK-MEL-5 cells; SK-MEL-5 TRPM1 promoter luciferase, 24 h; inhibition, % at 12.5 µM; AID 488899; hit rate 0.83% among 330,000;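 active = mean inhibition across replicates of 60% or more, whatever share of single replicates reaches that level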
# HIF-2a block = HIF-2a inhibition; 786-0 RCC cells HIF-2a reporter, luciferase luminescence, overnight; inhibition, % at 18.8 µM; hit rate 0.72% among 360,000; AID 624352;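 active = inhibition of the luminescence signal of 40% or more relative to plate controls, in a single-dose primary screen at 18.75 µM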
# Mdm2-MdmX confirm = Mdm2/MdmX (human) interaction inhibition, confirmed; shares compounds with HIF-2a block; SaOS-2 split-luciferase Mdm2/MdmX complementation, luminescence; inhibition, % at 8 µM; hit rate 99% among 740; AID 504601;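 active = mean inhibition of the luminescence signal across two replicates at or above 26 percent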
# Target sequence (O15151 whole entry, looked up): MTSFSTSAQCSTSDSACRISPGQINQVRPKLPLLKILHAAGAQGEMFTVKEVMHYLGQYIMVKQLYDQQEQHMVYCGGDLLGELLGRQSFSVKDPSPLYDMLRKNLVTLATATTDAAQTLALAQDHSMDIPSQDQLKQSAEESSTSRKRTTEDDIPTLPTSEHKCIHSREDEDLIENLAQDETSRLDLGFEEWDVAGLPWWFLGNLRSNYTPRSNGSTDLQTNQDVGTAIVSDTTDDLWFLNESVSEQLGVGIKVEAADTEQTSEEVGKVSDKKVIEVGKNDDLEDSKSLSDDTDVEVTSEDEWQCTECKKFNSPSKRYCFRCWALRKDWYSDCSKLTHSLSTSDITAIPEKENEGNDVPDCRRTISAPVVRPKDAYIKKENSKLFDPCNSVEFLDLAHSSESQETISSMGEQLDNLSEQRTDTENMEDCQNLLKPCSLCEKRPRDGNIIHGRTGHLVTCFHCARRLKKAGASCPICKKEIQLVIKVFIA
# Target sequence (Q00987 whole entry, looked up): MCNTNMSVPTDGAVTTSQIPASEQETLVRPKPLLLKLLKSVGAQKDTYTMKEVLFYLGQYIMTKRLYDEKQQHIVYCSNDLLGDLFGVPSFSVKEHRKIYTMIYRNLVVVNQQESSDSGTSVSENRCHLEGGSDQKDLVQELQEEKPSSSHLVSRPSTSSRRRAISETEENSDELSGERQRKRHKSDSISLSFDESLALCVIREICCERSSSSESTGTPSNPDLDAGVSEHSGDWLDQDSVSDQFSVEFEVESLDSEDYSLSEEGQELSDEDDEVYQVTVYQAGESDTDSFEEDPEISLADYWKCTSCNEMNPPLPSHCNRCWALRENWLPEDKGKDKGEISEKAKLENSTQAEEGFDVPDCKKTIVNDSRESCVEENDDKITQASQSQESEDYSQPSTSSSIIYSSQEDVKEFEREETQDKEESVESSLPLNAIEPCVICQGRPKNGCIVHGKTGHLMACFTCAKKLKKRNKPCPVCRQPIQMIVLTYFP
# HIF-2a inh conf = HIF-2a inhibition, single concentration confirmation; shares compounds with HIF-2a block; 786-0 RCC cells, HIF-2a luciferase reporter luminescence, overnight; inhibition, % at 18.8 µM; hit rate 56% among 1,800;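 active = mean inhibition across four replicates of at least 40 percent at the single tested concentration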
# HIF-1a cs = HIF-1a inhibition counter-screen for HIF-2a hits | shares compounds with HIF-2a block | MiaPaCa-2 HIF-1a luciferase reporter, desferoxamine, overnight | inhibition, % at 18.8 µM | hit rate 72% among 1,800 | AID 651589;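 active = mean inhibition of the reporter signal across four replicates at the single tested dose of 50% or more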
# Hits are given with their value; . = inactive; ? = inconclusive; / = no result shown.
SMILES,CF NFkB block,Shn3 inh set2,Peg3 prom inh,KKLEB tox,TRPM1 prom inh,HIF-2a block,HIF-2a inh conf,HIF-1a cs,others
CCN1CCN(CCCNC(=O)c2ccc(NC(=O)C3=C(C)OCCS3)cc2)CC1,.,.,.,.,.,.,/,/,
N#CC1=C(N)N2C(=C(C#N)C1c1ccc(Br)cc1)Nc1ccccc12 (stereo not drawn),/,/,/,/,/,/,/,/,Mdm2-MdmX confirm=101.2
CCOc1cc(CNc2ccc3c(c2)OCCO3)cc(Br)c1OC,.,.,.,.,62,45,67,98,
Cc1ccc(/C=C2/SC(=S)N(CCCC(=O)Nc3ccc(O)cc3)C2=O)cc1,.,.,.,.,.,.,/,/,Mdm2-MdmX confirm=100.7
O=C(NC1CCN(Cc2ccccc2)CC1)c1ccc2c(c1)[nH]c(=O)n2Cc1ccc(F)cc1,.,.,.,.,.,48,.,.,
O=[N+]([O-])c1c(Nc2cccc(O)c2)cc(Cl)c2nonc12,91.3,?,102.8,-91.6,77.5,89.7,95.3,105.1,Mdm2-MdmX confirm=103.7
CCC(=O)NC(c1cccc([N+](=O)[O-])c1)c1c(OC(C)=O)ccc2ccccc12 (stereo not drawn),.,.,.,.,.,.,/,/,
COc1cc2ccc3c(CCN(C)C)cc(OC)c(OC)c3c2cc1OC,.,.,.,.,.,.,/,/,
CN(C)c1ccc(C=C2C=Cc3ccccc32)cc1,.,.,.,.,.,.,/,/,
CC(=O)c1cccc(NC(=O)COC(=O)CCC(=O)c2cccs2)c1,.,.,.,.,.,.,/,/,
COc1cc(/C=C(\C#N)c2nc3ccccc3s2)ccc1OCC(=O)Nc1ccccc1,.,.,.,.,.,.,/,/,
Cc1c(CCC(=O)NCCC(=O)O)c(=O)oc2c(C)c3oc4c(c3cc12)CCCC4,.,.,.,.,.,56,65,.,
C=CCOC(=O)CSCC(NC(=O)OC(C)(C)C)C(=O)OCC (stereo not drawn),.,.,.,.,.,58,45,.,
O=S(=O)(CCSc1nc2ccccc2s1)c1nc2ccccc2s1,73,.,58,.,.,57,.,69,Mdm2-MdmX confirm=103
O=C1c2ccccc2NC(c2ccc(O)c(O)c2)N1c1ccccc1Cl (stereo not drawn),.,.,.,.,.,.,/,/,
O=C(/C(=C/c1ccc(Cl)cc1)c1nc2ccccc2[nH]1)c1ccccc1,89.3,?,107.8,-82.1,83.7,91.1,43.3,105.5,Mdm2-MdmX confirm=102.7
N#Cc1cccc(C=C(C(=O)c2ccccc2)c2ccccc2)c1,/,/,/,/,/,41,.,.,
Cc1ccc(C2(C)NC(=O)N(CC(=O)NCCN3C(=O)S/C(=C\c4cccnc4)C3=O)C2=O)cc1 (stereo not drawn),.,.,.,.,.,.,/,/,
NC(Cc1ccc(Cl)cc1)c1csc(Nc2ccc(S(N)(=O)=O)cc2)n1 (stereo not drawn),.,.,.,.,/,.,/,/,
Cc1sc2ncnc(Nc3ccc(N4CCOCC4)cc3)c2c1-c1ccccc1,.,.,.,.,.,45,.,79,
COc1ccc(CS(=O)(=O)CC2(O)CCN(C(=O)c3cccc(C(F)(F)F)c3)CC2)cc1,.,.,.,.,.,.,/,/,
CCOc1cc(/C=N/NC(=O)c2ccc(=O)n(C)c2)ccc1O,.,.,.,.,.,.,/,/,
O=C(Nc1ccccc1C(=O)NCc1ccco1)Nc1cccc2ccccc12,.,.,.,.,.,54.3,.,.,
Cc1ccc(OCC(=O)c2cc(C)n(Cc3cccs3)c2C)c([N+](=O)[O-])n1,.,.,.,.,.,58,72,95,
CC(=O)N(c1ccc(C)cc1)c1nc(C)cc(C)c1C#N,.,.,.,.,.,.,/,/,
CC12CCC(=O)C=C1CCC1C2C(=O)CC2(C)C1CCC2(O)C(=O)CO (stereo not drawn),.,.,.,.,.,.,/,/,
